This passage reports growth results from PubChem BioAssay (NCI).

What all share (test): NCI-60 one-dose screen, 48 h (100 = growth as untreated, 0 = no growth, -100 = all killed)
In assay [1] the test system is NCI-H23 lung. The following applies: 10 µM unless noted.
Assay [2] has as its system NCI-H226 lung. The settings on record: 10 µM unless noted.
The test system of assay [3] is NCI-H322M lung. The following applies: 10 µM unless noted.
Assay [4] deals with HOP-62 NSCLC. The following applies: 10 µM unless noted.
Assay [5] concerns NCI-H522 lung. The settings on record: 10 µM.
In assay [6] the test system is A549/ATCC NSCLC. The settings on record: 10 µM unless noted.
Assay [7] concerns 786-0 renal. The settings on record: 10 µM unless noted.
In assay [8] the test system is COLO 205 colon. The following applies: 10 µM unless noted.
Assay [9] has as its system DU-145 prostate. The following applies: 10 µM unless noted.
The subject of assay [10] is K-562 leukemia. The following applies: 10 µM unless noted.
For assay [11], the system named is MALME-3M melanoma. The following applies: 10 µM unless noted.
Assay [12] relates to MDA-MB-231 breast. The following applies: 10 µM unless noted.
The test system of assay [13] is RXF 393 renal. The following applies: 10 µM unless noted.
Assay [14] relates to SF-268 CNS. The following applies: 10 µM unless noted.
In assay [15] the test system is SF-295 CNS. The settings on record: 10 µM unless noted.
Assay [16] deals with UACC-257 melanoma. The following applies: 10 µM unless noted.
For assay [17], the system named is M14 melanoma. The settings on record: 10 µM unless noted.
The subject of assay [18] is SF-539 CNS. The settings on record: 10 µM unless noted.
Assay [19] has as its system HOP-92 NSCLC. The settings on record: 10 µM.
Assay [20] deals with NCI-H460 lung. The following applies: 10 µM unless noted.

This is part of a sample that, as a whole, favours compounds with a hit. Of some 83,000 tested, about 20% had one in any assay.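 Each cell line was grown in a 96-well plate and treated with one concentration of compound for 48 hours. Values below 10 were considered active.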 Values without a mark were called inactive. Activity calls are given as the source filed them.

In the case of `CCOC(=O)CNS(=O)(=O)CC(=O)c1ccccc1`, the growth in [1] was 101%; in assay [2], 101%; in assay [3] it was 87.9%; in assay [4] it was 83.8%; in [5] it was 89.8%; in assay [6] it was 116%. For the same compound, the growth was 97.5% in assay [7]; 130% in assay [8]; 117% in [9]; 86.8% in [10]; 83% in assay [11]; 97.3% in assay [12]. In addition, the growth in assay [13] was 117%; in [14], 124%; in assay [15], 118%; in assay [16] it was 132%; in assay [17] it was 93.4%.
Turning to `C/C(=C\c1ccc2ccccc2c1)[N+](=O)[O-]`, the growth in assay [1] was 74.6%; in assay [2] it was 67%; in assay [3], 78.2%; in assay [4], 98.7%; in assay [6], 97.3%; in assay [7], -62.9% (active). The growth in assay [8] is -26.9% (active); in assay [9] it was 27%; in assay [10], 5.31% (active); in assay [11] it was -58.7% (active); in assay [12], 50.8%; in assay [13] it was -86.1% (active). Besides, the growth in assay [14] is 21%; in assay [15], 92.2%; in assay [18] it was 15.6%; in assay [16], 68.9%; in [17], 22.4%.
As to `COc1ccc2cnc(N)c(C#Cc3cc(C(=O)Nc4ccc(CN5CCN(C)CC5)c(C(F)(F)F)c4)cnc3C)c2c1`, the growth in assay [1] was 52.3%; in assay [2], 26.8%; in assay [3] it was 70.3%; in assay [4] it was 18.9%; in assay [19] it was 20.1%; in assay [6] it was 61.5%. Further, the growth is -50.3% (active) in assay [7]; 64% in assay [9]; -42.8% (active) in assay [10]; -66.4% (active) in [11]; 9.87% (active) in assay [12]; -12.9% (active) in assay [13]. Moreover, the growth in [14] is 62.5%; in [15] it was 78.9%; in assay [18], 31.3%; in assay [16], 33.1%; in assay [17], 7.97% (active).
`C/C=C/C/C=C/[C@H](C)C[C@H](O)[C@@H]1C[C@@H]2O[C@H]2/C=C/[C@H](O)[C@@H](O)/C=C/C[C@H](C)CC(=O)O1`: the growth in assay [1] is 83%; in [2], 87%; in assay [3], 88.9%; in assay [4], 89.6%; in [6], 71.8%; in assay [7] it was 83.3%. Also, the growth in [8] is 109%; in assay [9], 90.7%; in assay [10] it was 65.8%; in assay [11], 103%; in assay [12], 90%; in assay [13], 117%. In addition, the growth in assay [14] is 85.8%; in [15], 84.5%; in [18], 85.2%; in [16] it was 110%; in assay [17], 81.5%.
Consider `CN(CCC#N)c1ccc(/C=C(\C#N)c2cccc(C(F)(F)F)c2)cc1`, for which the growth in assay [1] was 66.2%; in [2], 65.7%; in assay [3], 86.5%; in assay [4], 81.7%; in assay [6], 36.3%; in assay [7] it was 74.9%. The growth is 49.5% in assay [8]; 82.5% in assay [9]; 21% in assay [10]; 58.2% in assay [11]; 58.8% in assay [12]; 71.7% in assay [13]. The growth in assay [14] was 81.7%; in assay [15], 95.8%; in assay [18] it was 68%; in assay [17] it was 55.9%.
In the case of `C/C=C/C/C=C/[C@H](C)C[C@H](O)[C@@H]1C[C@@H]2O[C@H]2/C=C/[C@@H]2OC(C)(C)O[C@H]2/C=C/C[C@H](C)CC(=O)O1`, the growth in assay [1] was 36.3%; in [2] it was 30.5%; in [3], 55.5%; in assay [4], 41.6%; in assay [6], 24.7%; in assay [7], 53.5%. Further, the growth in assay [8] was 61.1%; in assay [9], 36.1%; in assay [10], 30.1%; in assay [11], 87.6%; in [12], 61.6%; in assay [13], 81.1%. Moreover, the growth is 46.9% in assay [14]; 28.8% in [15]; 71% in assay [18]; 69.9% in assay [16]; 36.8% in [17].
Consider `C=C1CCC2C3(C)COC(c4ccccc4)OC3CCC2(C)C1C/C=C1/C(=O)OCC1O` (stereo unspecified), for which the growth in assay [1] was 87.2%; in assay [2], 92.2%; in assay [3], 87.3%; in assay [4] it was 117%; in assay [5] it was 55.4%; in assay [7], 91%. Also, the growth was 99.8% in [11], 89.4% in assay [12], 87.6% in [15] and 80.6% in assay [17].
Turning to `Cc1ccc(C(=O)NN)cc1`, the growth in assay [1] was 101%; in [2] it was 109%; in [3], 127%; in assay [4] it was 104%; in assay [5], 102%; in assay [7] it was 106%. Besides, the growth in assay [10] was 91.6%; in [11], 117%; in assay [13], 103%; in assay [15], 111%; in [18], 114%; in [17], 113%.
Regarding `CCOC(=O)C1=C(C(F)(F)F)NC(=O)NC1CN1C(=O)c2ccccc2C1=O` (stereo unspecified), the growth in assay [1] was 99.3%; in assay [2], 111%; in assay [3] it was 107%; in assay [20], 112%; in [19] it was 60.8%; in assay [5], 115%. Moreover, the growth is 115% in [6]; 104% in assay [7]; 116% in assay [8]; 106% in assay [9]; 76.1% in assay [10]; 113% in [11]. In addition, the growth in assay [12] is 100%; in [13], 106%; in assay [14] it was 103%; in assay [15], 104%; in assay [18] it was 100%; in assay [16], 103%.
